Drawing on PubChem BioAssay, this text covers inhibition for 65 molecules.

Values without a mark were called inactive. The source made the active and inactive calls. The rule behind the calls is not given here.

Experiment [1] concerns Botulinum neurotoxin type F light chain protease (Clostridium botulinum). The experiment is described as follows: Botulinum neurotoxin type F light chain protease inhibition, multiplex microsphere flow cytometry, validation set (AID 588459). The following applies: multiplex microsphere protease substrate cleavage assay, at 10 µM, active compounds read high. On the technique in general: In flow cytometry, cells or beads pass a laser one at a time.

For experiment [2], the target named is Botulinum neurotoxin type A (Clostridium botulinum) (UniProt P0DPI0). The experiment is described as follows: BoNT/A light chain protease inhibitors, biochemical, multiplex microsphere flow cytometry, validation set (AID 588460). The following applies: at 10 µM, active compounds read high.
Botulinum neurotoxin type A (Clostridium botulinum), sequence (P0DPI0 whole entry, looked up): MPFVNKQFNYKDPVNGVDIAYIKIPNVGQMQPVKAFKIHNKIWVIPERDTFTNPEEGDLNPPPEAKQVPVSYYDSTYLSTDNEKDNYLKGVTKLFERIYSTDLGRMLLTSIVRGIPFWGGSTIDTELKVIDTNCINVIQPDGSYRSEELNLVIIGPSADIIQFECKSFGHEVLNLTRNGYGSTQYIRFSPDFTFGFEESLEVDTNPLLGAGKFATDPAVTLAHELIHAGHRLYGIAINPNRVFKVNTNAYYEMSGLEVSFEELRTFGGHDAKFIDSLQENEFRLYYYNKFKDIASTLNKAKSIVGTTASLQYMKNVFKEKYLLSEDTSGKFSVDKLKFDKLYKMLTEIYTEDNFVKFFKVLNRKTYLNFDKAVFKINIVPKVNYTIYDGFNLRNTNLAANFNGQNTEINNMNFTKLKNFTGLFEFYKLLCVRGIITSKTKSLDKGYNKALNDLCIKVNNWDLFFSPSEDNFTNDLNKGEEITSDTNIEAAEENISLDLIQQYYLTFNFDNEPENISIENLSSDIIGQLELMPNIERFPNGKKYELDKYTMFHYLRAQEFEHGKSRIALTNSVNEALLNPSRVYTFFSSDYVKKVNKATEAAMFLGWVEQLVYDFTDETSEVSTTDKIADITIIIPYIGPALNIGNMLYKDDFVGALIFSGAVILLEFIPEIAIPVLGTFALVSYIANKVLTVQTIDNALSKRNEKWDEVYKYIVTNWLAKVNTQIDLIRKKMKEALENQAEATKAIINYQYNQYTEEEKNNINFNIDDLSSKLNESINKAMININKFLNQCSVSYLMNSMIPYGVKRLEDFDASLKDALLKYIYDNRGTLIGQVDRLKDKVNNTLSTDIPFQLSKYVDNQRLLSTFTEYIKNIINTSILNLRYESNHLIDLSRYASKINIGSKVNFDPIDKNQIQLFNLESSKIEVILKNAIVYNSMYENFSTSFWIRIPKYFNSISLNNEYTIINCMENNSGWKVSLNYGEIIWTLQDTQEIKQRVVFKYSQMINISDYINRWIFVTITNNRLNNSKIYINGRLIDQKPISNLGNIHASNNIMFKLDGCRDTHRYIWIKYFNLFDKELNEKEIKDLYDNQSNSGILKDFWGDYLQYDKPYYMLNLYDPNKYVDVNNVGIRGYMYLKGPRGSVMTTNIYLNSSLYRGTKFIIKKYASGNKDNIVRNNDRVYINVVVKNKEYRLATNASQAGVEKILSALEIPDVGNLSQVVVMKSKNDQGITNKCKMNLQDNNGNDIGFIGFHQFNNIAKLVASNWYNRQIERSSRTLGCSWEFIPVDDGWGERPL
Experiment [3] has as its target Lethal factor (Bacillus anthracis) (UniProt P15917). The experiment is described as follows: Lethal factor protease inhibitors, Bacillus anthracis, multiplex microsphere cleavage assay, validation set (AID 588461). The following applies: flow cytometry, at 10 µM, active compounds read high.

Lethal factor (Bacillus anthracis), sequence (P15917 whole entry, looked up): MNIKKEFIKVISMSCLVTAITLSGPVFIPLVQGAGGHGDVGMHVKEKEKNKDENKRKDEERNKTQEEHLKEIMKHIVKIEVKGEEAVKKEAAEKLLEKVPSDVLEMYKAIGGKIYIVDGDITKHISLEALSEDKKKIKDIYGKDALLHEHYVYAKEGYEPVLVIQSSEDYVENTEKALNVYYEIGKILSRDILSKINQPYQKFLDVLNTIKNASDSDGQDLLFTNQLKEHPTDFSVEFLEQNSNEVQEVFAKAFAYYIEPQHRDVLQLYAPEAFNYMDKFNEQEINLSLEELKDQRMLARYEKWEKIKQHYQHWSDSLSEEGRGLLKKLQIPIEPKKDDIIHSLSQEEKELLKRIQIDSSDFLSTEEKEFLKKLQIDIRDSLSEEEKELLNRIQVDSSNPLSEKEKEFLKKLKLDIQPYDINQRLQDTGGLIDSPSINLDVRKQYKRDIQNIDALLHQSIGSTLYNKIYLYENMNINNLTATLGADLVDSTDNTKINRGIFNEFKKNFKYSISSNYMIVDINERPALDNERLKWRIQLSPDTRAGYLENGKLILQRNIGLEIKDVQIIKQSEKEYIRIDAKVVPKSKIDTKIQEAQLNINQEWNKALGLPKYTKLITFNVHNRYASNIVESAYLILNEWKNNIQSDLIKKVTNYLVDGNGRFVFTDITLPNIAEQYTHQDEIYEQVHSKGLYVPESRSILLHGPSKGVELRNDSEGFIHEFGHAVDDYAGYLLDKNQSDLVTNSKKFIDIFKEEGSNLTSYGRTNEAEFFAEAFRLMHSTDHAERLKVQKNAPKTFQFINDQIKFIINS

One may read the inhibition as the relative decrease from the control value, in per cent. For `O=C1c2ccccc2C(=O)C1c1ccccc1`, the inhibition in experiment [1] was -2.6%; in experiment [2], 0.2%; in experiment [3] it was 9.8%.
As to `CC1Cc2ccccc2N1NC(=O)c1ccc(Cl)c(S(N)(=O)=O)c1` (stereo not given), the inhibition in experiment [1] was 1.4%; in experiment [2] it was 0.7%; in experiment [3], -0.2%.
With `CC(=O)c1cc2c(cc1NC(=O)c1ccco1)OCCO2`, the inhibition in experiment [1] was -1.7%; in experiment [2] it was -1.3%; in experiment [3] it was -1.9%.
For the molecule `CC(=O)Oc1cc2oc(=O)cc(C)c2cc1OC(C)=O`, the results for the inhibition in experiment [1], in experiment [2] and in experiment [3] were -1.8%, -0.8% and 1.8%, respectively.
For the molecule `Oc1[nH]c2ccccc2c1N=Nc1ccccc1`, the inhibition in experiment [1] is -2.7%; in experiment [2], -0.4%; in experiment [3], 1.4%.
For the molecule `Cc1ccc(CSCC(=O)N2CCCC2)cc1`, the inhibition in experiment [1] is 2.8%; in experiment [2], -0.3%; in experiment [3] it was 0%.
In the case of `CC(=O)NS(=O)(=O)c1ccc(N)cc1`, the inhibition was 0.7% in experiment [1], 1% in experiment [2] and 4.5% in experiment [3].
Taken in the same sequence, the figures for `CCOC(=O)C1C(=O)OC2(CCOC(C)(C)C2)C1C(=O)OCC` (stereo not given) were -2.7%, -0.2% and -0.1%.
Consider `C[C@]12CC[C@@H]3c4ccc(O)cc4CC[C@H]3[C@@H]1CCC2=O`, for which the inhibition in experiment [1] is 1.3%; in experiment [2] it was -2.2%; in experiment [3] it was -3.8%.
Consider `CN1CCN(C2=Nc3ccccc3Oc3ccc(Cl)cc32)CC1`, for which the inhibition is -0.8% in experiment [1], -1.8% in experiment [2] and -3.9% in experiment [3].
Take `CCS(=O)(=O)Nc1cc(OC)c(OC)cc1Cc1nccc2cc(OC)c(OC)cc12`: the inhibition in experiment [1] was 0.2%; in experiment [2], 0.4%; in experiment [3], -0.6%.
Regarding `CC(=O)OC(C)C[N+](C)(C)C` (stereo not given), the inhibition was 0.7% in experiment [1], 0.6% in experiment [2] and -5.8% in experiment [3].
Take `CC(=O)C1=C(NC(=O)c2ccc(C(F)(F)F)cc2)C[C@@H]2[C@H]1C2(C)C`: the values for the inhibition in experiment [1], in experiment [2] and in experiment [3] were 2%, 1.5% and -1%, respectively.
Regarding `O[C@@H](CNC[C@H](O)c1ccccc1)c1ccccc1`, the values for the inhibition in experiment [1], in experiment [2] and in experiment [3] were 3.9%, 1.5% and 4.2%, respectively.
`C[C@]12CC[C@@H]3c4ccc(OS(=O)(=O)O)cc4CC[C@H]3[C@@H]1CCC2=O`: the values for the inhibition in experiment [1], in experiment [2] and in experiment [3] were -0.1%, -0.2% and -0.2%, respectively.
In the case of `CC(=O)C1=C(O)C(=O)N(Cc2cccnc2)C1c1ccc(C(C)C)cc1` (stereo not given), the inhibition in experiment [1] is 3.2%; in experiment [2] it was 4.3%; in experiment [3], 7%.
As for `CC1(C)O[C@@H]2C[C@H]3[C@@H]4CCC5=CC(=O)C=C[C@]5(C)[C@@]4(F)[C@@H](O)C[C@]3(C)[C@]2(C(=O)CO)O1`, the inhibition in experiment [1] was -2.6%; in experiment [2], -3.3%; in experiment [3] it was -3.9%.
For `O=c1c2[nH]c3ccccc3c2ncn1CCC1=CCCCC1`, the inhibition is 4.3% in experiment [1], 0.9% in experiment [2] and -3.1% in experiment [3].
`O=CNC1CCCc2c1[nH]c1ccc(Cl)cc21` (stereo not given): the values for the inhibition in experiment [1], in experiment [2] and in experiment [3] were -1.4%, 0.2% and 1.6%, respectively.
As to `C#CCN1C(=O)C(O)(CC(=O)c2ccc(OC)c(OC)c2)c2ccccc21` (stereo not given), the inhibition is 2.3% in experiment [1], -1.3% in experiment [2] and 2% in experiment [3].
Turning to `O=C(Cc1ccccc1)NCC(=O)OCC(=O)c1ccccc1Cl`, the inhibition in experiment [1] is 1%; in experiment [2], -2.5%; in experiment [3], -9.6%.
As for `COc1cc(C2C(C(C)=O)=C(O)C(=O)N2c2ccc(C)cc2)ccc1O` (stereo not given), the values for the inhibition in experiment [1], in experiment [2] and in experiment [3] were -1.4%, 0.2% and 0%, respectively.
As for `Cn1c(=O)c2c(nc(SCCN3CCCCC3)n2C)n(C)c1=O`, the inhibition in experiment [1] was -1.4%; in experiment [2] it was 0.2%; in experiment [3] it was -4.6%.
As for `Cc1ccccc1OCCSc1nc2ncnc(N)c2[nH]1`, the inhibition in experiment [1] is 0.8%; in experiment [2], -1%; in experiment [3], 0.1%.
`CCOC(=O)c1ncn2c1CN(C)C(=O)c1cc(F)ccc1-2`: the inhibition in experiment [1] was -1.4%; in experiment [2], -1.4%; in experiment [3], -2.7%.
For `C/C(=N/N1CCN(Cc2cccc3ccccc23)CC1)c1cccnc1`, the inhibition is 6.2% in experiment [1], -0.9% in experiment [2] and -4% in experiment [3].
As for `COc1ccc2cc(-c3nc4ccccc4n3C)c(=O)oc2c1`, the inhibition was 2% in experiment [1], 1.8% in experiment [2] and 1% in experiment [3].
Consider `O=C1C(=O)c2ccccc2C(O)=C1c1ccccc1F`, for which the inhibition was 4.6% in experiment [1], 0.5% in experiment [2] and -1.5% in experiment [3].
Regarding `O=C(/C=C/c1c[nH]c2ccccc12)c1cccc2ccccc12`, the inhibition in experiment [1] is 5.1%; in experiment [2], 2.4%; in experiment [3], -6.2%.
Consider `Cn1c([N+](=O)[O-])cnc1COC(N)=O`, for which the inhibition in experiment [1] was 1.4%; in experiment [2] it was -0.6%; in experiment [3], -1.2%.
As to `Cc1nc(NCc2ccco2)c(C#N)c2c1COC(C)(C)C2`, the inhibition in experiment [1] was 1%; in experiment [2], -1.2%; in experiment [3], -0.5%.
Taken in the same sequence, the figures for `O=C1NC2(Nc3ccccc31)C(=O)Nc1ccc(Br)cc12` (stereo not given) were -0.5%, -1% and 6.8%.
As to `O=C(/C=C/c1ccc2c(c1)OCO2)c1ccccn1`, the inhibition in experiment [1] is -2.7%; in experiment [2], -0.2%; in experiment [3], -2.8%.
As to `O=S(=O)(CCc1nc2ccccc2[nH]1)c1ccc(Cl)cc1`, the inhibition was 3% in experiment [1], -0.3% in experiment [2] and 3.5% in experiment [3].
Consider `CC(NC(=O)c1cccnc1)C(=O)O` (stereo not given), for which the inhibition is -0.3% in experiment [1], -0.4% in experiment [2] and -4.7% in experiment [3].
Regarding `CCOc1cc2c(cc1OCC)C(c1ccccc1)N(c1ccc(C(=O)O)cc1)C(=O)C2` (stereo not given), the results for the inhibition in experiment [1], in experiment [2] and in experiment [3] were -1.8%, -0.7% and -5.2%, respectively.
With `O=C1CCCN1CCCn1cnc2c([nH]c3ccc(F)cc32)c1=O`, the inhibition is 0% in experiment [1], -0.3% in experiment [2] and 2.3% in experiment [3].
For the molecule `OCCOCCN1CCN(C(c2ccccc2)c2ccc(Cl)cc2)CC1` (stereo not given), the figures for the inhibition in experiment [1], in experiment [2] and in experiment [3] were 0.1%, -1.8% and 1.1%, respectively.
As for `CC1(C)CC(c2csc(N)n2)CCO1` (stereo not given), the inhibition in experiment [1] is -0.4%; in experiment [2] it was -1%; in experiment [3] it was -8.4%.
Taken in the same sequence, the figures for `CCOC(=O)N1c2ccccc2C=CC1OCC` (stereo not given) were -1.1%, -0.5% and 3.6%.
With `CC(C)=CCC(C)(C)/C=N/NC(N)=O`, the inhibition in experiment [1] is 1.8%; in experiment [2] it was 0.6%; in experiment [3], 10.3%.
For `Fc1ccc(NC(=S)Nc2ccccc2Cl)cc1`, the inhibition in experiment [1] was 1.8%; in experiment [2] it was -0.7%; in experiment [3], -3.5%.
With `COc1cc(CNc2nnnn2C)ccc1OCc1ccc(F)cc1Cl`, the inhibition in experiment [1] is -4.9%; in experiment [2], -0.5%; in experiment [3], -1.3%.
Turning to `C[C@]12CC[C@H]3C(=CCc4cc(O)ccc43)[C@@H]1CCC2=O`, the inhibition in experiment [1] was 0.5%; in experiment [2], -0.6%; in experiment [3], 2.9%.
In the case of `CCC(C(=O)Nc1ccc2c(c1)OCCO2)c1ccccc1` (stereo not given), the inhibition in experiment [1] was 0.7%; in experiment [2], -0.2%; in experiment [3], -1.8%.
Take `COc1ccc(C2NCCC3(O)CCCCC23)c(OC)c1OC` (stereo not given): the inhibition in experiment [1] is 4.3%; in experiment [2], -0.3%; in experiment [3], 4.4%.
As for `CC(C)(C)[C@]1(O)CCN2C[C@H]3c4ccccc4CCc4cccc(c43)[C@@H]2C1`, the inhibition in experiment [1] was -2.1%; in experiment [2] it was 0%; in experiment [3] it was -2.4%.
For `Cc1ccc2ncnc(NCCCCCC(=O)O)c2c1`, the figures for the inhibition in experiment [1], in experiment [2] and in experiment [3] were 1.7%, -1.1% and -4.7%, respectively.
As to `CC(C)CN1CCN(Cc2ccc(C#CC(C)(C)O)cc2)CC1CCO` (stereo not given), the inhibition is 3.7% in experiment [1], -1.1% in experiment [2] and -2.1% in experiment [3].
Turning to `COc1ccc(CCNC(=O)CC(c2ccccc2)c2cccc(C)c2O)cc1OC` (stereo not given), the inhibition in experiment [1] is -0.9%; in experiment [2], -0.9%; in experiment [3] it was 0.1%.
Take `C[C@H](NC(=O)NCCc1ccccc1)C(=O)O`: the inhibition in experiment [1] is 0.5%; in experiment [2] it was -0.2%; in experiment [3], -0.6%.
Take `CCN1C(=O)C(CC(=O)Nc2ccc(OC)cc2)N(CCc2ccc(F)cc2)C1=S` (stereo not given): the inhibition was 0.2% in experiment [1], 1.4% in experiment [2] and 1.4% in experiment [3].
Consider `CSCC[C@H](NC(=O)Nc1ccc(C)cc1C)C(=O)O`, for which the inhibition in experiment [1] was -2.1%; in experiment [2] it was 1.4%; in experiment [3] it was 0.5%.
In the case of `CCOc1cc2c3c(c1)C(C)=CC(C)(C)N3C(=O)C2=O`, the values for the inhibition in experiment [1], in experiment [2] and in experiment [3] were 1.1%, -2.5% and -4%, respectively.
Take `CCOc1ccc(C(=O)/C=C/c2cc(OC)c(OC)c(OC)c2)cc1`: the inhibition in experiment [1] is 0.5%; in experiment [2], -0.5%; in experiment [3], 4.5%.
With `Cc1ccc2[nH]c3c(c2c1)CN(C(=O)CN1CCSCC1)CC3`, the inhibition in experiment [1] was 61.5% (active); in experiment [2], 3.7%; in experiment [3], 11.6%.
Take `COc1ccc(Cc2nc(-c3ccc(Br)cc3)no2)cc1`: the inhibition in experiment [1] was -0.7%; in experiment [2], -1.6%; in experiment [3] it was -5.8%.
For `CC1(C)S[C@@H]2[C@H](NC(=O)C(C(=O)O)c3ccccc3)C(=O)N2[C@H]1C(=O)O` (stereo not given in full), the figures for the inhibition in experiment [1], in experiment [2] and in experiment [3] were 3.8%, 1.2% and -6.1%, respectively.
On to `Cc1oc2cc(O)ccc2c(=O)c1Oc1ccccc1Br`, for which the inhibition in experiment [1] was -1.1%; in experiment [2] it was -0.5%; in experiment [3], -0.7%.
As to `COC1CCN(C(=O)c2ccc(OC3CCN(Cc4ccccn4)CC3)cc2)CC1`, the figures for the inhibition in experiment [1], in experiment [2] and in experiment [3] were 2.5%, 2.3% and 0.5%, respectively.
Turning to `O=C(COc1ccccc1)Nc1ccc2c(c1)C(=O)N(CC1CCCO1)C2=O` (stereo not given), the inhibition in experiment [1] was -0.5%; in experiment [2] it was -0.9%; in experiment [3] it was 4.5%.
Taken in the same sequence, the figures for `CCN(CC)C(=O)c1sc(NC(=O)c2c(OC)cccc2OC)c(C#N)c1C` were 6%, 2.1% and 3.6%.
As to `COc1ccc(CNCCC(c2ccc(F)cc2)c2ccc(OC(C)C)cc2)cc1OC` (stereo not given), the inhibition was -0.6% in experiment [1], -2% in experiment [2] and 8.2% in experiment [3].
Take `COc1cc(-c2cccs2)cc(=O)c2c(C)oc(C)c12`: the values for the inhibition in experiment [1], in experiment [2] and in experiment [3] were 1.4%, 2.1% and -4%, respectively.
In the case of `CC1(C)[C@@H](O)CC[C@]2(C)[C@H]3C(=O)C=C4[C@@H]5C[C@@](C)(C(=O)O)CC[C@]5(C)CC[C@@]4(C)[C@]3(C)CC[C@@H]12`, the inhibition in experiment [1] is 4.4%; in experiment [2] it was -1.5%; in experiment [3] it was -0.5%.
